Measurements taken from ChEMBL document CHEMBL1961873, “Compounds: GSK PKIS; Assays: Nanosyn kinase panel” (2012).

Experiments:
[1] = target: Tyrosine-protein kinase Fer (Homo sapiens) (UniProt P16591); conditions: at 1 µM
[2] = target: Tyrosine-protein kinase Fes/Fps (Homo sapiens) (UniProt P07332); conditions: at 0.1 µM
[3] = target: Tyrosine-protein kinase Fes/Fps (Homo sapiens) (UniProt P07332); conditions: at 1 µM
[4] = target: Fibroblast growth factor receptor 1 (Homo sapiens) (UniProt P11362); conditions: at 0.1 µM
[5] = target: Fibroblast growth factor receptor 1 (Homo sapiens) (UniProt P11362); conditions: at 1 µM
[6] = target: Fibroblast growth factor receptor 2 (Homo sapiens) (UniProt P21802); conditions: at 0.1 µM
[7] = target: Fibroblast growth factor receptor 2 (Homo sapiens) (UniProt P21802); conditions: at 1 µM
[8] = target: Fibroblast growth factor receptor 3 (Homo sapiens) (UniProt P22607); conditions: at 0.1 µM
[9] = target: Fibroblast growth factor receptor 3 (Homo sapiens) (UniProt P22607); conditions: at 1 µM
[10] = target: Fibroblast growth factor receptor 4 (Homo sapiens) (UniProt P22455); conditions: at 0.1 µM
[11] = target: Fibroblast growth factor receptor 4 (Homo sapiens) (UniProt P22455); conditions: at 1 µM
[12] = target: Tyrosine-protein kinase Fgr (Homo sapiens) (UniProt P09769); conditions: at 0.1 µM
[13] = target: Tyrosine-protein kinase Fgr (Homo sapiens) (UniProt P09769); conditions: at 1 µM
[14] = target: Vascular endothelial growth factor receptor 1 (Homo sapiens) (UniProt P17948); conditions: at 0.1 µM
[15] = target: Vascular endothelial growth factor receptor 1 (Homo sapiens) (UniProt P17948); conditions: at 1 µM
[16] = target: Receptor-type tyrosine-protein kinase FLT3 (Homo sapiens) (UniProt P36888); conditions: at 0.1 µM
[17] = target: Receptor-type tyrosine-protein kinase FLT3 (Homo sapiens) (UniProt P36888); conditions: at 1 µM
[18] = test system: T1, Receptor-type tyrosine-protein kinase FLT3 (Homo sapiens), P36888 [D835Y]; conditions: at 0.1 µM
T1 sequence (whole entry): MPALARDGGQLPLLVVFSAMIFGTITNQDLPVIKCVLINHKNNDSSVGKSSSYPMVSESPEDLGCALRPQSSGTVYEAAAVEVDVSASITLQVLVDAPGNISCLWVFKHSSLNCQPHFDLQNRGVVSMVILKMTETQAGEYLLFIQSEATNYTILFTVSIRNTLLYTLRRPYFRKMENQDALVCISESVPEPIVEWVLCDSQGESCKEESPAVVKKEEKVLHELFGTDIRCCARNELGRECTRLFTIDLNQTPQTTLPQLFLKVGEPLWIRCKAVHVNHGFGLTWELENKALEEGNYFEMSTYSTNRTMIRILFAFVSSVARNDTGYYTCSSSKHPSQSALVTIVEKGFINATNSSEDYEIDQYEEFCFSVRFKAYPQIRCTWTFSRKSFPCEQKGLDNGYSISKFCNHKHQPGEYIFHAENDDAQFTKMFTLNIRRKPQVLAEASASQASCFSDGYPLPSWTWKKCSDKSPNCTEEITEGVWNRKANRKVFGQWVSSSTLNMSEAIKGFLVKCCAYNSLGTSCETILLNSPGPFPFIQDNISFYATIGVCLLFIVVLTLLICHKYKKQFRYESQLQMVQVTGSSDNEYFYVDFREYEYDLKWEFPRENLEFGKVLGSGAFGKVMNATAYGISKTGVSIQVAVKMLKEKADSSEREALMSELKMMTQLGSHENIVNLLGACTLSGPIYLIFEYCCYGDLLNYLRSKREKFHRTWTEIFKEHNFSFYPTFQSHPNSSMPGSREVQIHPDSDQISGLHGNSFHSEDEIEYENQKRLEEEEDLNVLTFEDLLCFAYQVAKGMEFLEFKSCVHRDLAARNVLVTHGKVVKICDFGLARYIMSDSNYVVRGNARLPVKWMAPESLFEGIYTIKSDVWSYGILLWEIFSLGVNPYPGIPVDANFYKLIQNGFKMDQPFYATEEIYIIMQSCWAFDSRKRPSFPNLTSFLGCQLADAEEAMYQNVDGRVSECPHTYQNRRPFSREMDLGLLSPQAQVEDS

[19] = target: Non-receptor tyrosine-protein kinase TYK2 (Homo sapiens) (UniProt P29597); conditions: at 1 µM;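 note: values are mean percent inhibition of TYK2 kinase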
[20] = target: T2, Tyrosine-protein kinase receptor TYRO3 (Homo sapiens) (UniProt Q06418); conditions: at 0.1 µM;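 note: reported percentages are averaged inhibition values of TYRO3 kinase activity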
T2 sequence (whole entry): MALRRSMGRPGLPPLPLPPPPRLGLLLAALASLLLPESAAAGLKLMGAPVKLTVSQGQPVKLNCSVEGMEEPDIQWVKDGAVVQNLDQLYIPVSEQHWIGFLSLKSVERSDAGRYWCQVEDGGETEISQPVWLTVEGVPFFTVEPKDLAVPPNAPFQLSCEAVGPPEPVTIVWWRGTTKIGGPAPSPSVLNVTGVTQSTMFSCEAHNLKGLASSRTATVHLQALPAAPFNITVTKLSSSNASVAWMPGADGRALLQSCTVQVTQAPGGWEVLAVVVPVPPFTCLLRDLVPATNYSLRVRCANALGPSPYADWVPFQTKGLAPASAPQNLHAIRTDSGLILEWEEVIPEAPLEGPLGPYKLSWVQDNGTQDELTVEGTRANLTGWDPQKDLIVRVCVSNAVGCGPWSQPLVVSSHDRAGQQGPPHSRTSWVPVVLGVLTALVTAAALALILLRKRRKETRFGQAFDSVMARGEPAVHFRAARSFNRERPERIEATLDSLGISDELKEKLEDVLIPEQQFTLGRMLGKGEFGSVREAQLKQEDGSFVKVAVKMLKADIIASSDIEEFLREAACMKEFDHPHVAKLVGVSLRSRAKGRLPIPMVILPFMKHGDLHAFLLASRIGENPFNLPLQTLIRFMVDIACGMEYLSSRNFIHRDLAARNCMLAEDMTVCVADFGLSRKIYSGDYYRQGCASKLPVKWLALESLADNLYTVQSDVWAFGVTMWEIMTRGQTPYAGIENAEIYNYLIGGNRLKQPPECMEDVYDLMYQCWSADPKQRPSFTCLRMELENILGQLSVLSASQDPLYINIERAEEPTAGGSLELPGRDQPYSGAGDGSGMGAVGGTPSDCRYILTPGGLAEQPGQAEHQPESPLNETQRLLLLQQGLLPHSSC

Sequence of Tyrosine-protein kinase Fer (Homo sapiens) (P16591 whole entry, looked up): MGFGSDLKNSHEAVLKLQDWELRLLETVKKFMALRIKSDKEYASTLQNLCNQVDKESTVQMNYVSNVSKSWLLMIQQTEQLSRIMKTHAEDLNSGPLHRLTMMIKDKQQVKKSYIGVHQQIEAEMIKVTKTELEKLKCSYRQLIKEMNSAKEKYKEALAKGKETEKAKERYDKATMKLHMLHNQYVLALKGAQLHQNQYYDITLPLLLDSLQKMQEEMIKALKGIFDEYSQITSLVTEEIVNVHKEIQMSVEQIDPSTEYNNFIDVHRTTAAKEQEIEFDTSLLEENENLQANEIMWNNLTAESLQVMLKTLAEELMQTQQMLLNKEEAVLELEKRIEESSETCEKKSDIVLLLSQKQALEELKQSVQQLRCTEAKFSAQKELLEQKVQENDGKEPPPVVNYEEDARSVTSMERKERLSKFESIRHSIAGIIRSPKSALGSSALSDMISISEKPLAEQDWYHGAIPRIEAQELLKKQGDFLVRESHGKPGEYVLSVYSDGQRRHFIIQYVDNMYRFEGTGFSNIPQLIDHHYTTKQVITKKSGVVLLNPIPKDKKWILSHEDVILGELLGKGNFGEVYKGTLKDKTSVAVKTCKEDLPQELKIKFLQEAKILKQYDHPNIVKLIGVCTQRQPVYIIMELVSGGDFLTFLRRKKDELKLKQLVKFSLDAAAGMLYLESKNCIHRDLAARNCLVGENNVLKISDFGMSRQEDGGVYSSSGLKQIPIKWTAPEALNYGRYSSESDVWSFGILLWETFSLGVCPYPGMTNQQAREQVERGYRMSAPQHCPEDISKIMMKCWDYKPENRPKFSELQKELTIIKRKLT
Sequence of Tyrosine-protein kinase Fgr (Homo sapiens) (P09769 2-529 limits assumed): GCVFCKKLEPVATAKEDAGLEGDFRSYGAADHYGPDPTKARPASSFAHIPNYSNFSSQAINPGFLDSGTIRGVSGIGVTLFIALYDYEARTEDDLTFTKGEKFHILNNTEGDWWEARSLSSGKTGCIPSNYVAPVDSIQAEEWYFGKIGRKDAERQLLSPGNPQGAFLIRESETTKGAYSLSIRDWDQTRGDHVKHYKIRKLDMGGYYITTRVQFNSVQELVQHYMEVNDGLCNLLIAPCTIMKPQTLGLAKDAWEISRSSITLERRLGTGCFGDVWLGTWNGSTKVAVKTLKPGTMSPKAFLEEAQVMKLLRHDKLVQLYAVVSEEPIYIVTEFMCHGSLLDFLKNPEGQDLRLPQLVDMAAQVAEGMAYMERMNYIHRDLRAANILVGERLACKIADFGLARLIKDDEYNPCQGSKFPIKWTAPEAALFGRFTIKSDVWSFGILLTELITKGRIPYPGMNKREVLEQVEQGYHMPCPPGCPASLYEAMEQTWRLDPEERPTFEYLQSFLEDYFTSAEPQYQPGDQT
Sequence of Fibroblast growth factor receptor 3 (Homo sapiens) (P22607 23-806 limits assumed): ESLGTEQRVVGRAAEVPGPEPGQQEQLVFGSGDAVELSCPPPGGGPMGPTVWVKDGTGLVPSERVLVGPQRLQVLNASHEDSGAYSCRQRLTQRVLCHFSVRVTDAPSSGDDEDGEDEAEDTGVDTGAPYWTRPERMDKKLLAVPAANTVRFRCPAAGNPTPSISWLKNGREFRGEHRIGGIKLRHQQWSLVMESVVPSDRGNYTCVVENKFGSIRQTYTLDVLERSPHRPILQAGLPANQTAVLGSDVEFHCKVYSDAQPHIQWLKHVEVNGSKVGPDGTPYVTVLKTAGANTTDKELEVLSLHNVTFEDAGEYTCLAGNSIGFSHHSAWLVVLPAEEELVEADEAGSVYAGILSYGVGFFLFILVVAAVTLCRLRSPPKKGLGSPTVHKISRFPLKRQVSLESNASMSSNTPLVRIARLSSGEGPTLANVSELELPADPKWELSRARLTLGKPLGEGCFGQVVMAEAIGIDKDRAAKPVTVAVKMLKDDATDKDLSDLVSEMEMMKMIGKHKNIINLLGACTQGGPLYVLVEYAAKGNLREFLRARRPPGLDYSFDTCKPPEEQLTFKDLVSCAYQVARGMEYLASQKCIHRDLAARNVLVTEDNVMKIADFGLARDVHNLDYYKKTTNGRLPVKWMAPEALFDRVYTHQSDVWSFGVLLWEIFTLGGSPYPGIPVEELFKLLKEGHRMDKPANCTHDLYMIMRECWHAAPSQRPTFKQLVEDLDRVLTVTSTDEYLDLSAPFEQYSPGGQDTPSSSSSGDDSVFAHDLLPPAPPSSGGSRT
Sequence of Fibroblast growth factor receptor 2 (Homo sapiens) (P21802 22-821 limits assumed): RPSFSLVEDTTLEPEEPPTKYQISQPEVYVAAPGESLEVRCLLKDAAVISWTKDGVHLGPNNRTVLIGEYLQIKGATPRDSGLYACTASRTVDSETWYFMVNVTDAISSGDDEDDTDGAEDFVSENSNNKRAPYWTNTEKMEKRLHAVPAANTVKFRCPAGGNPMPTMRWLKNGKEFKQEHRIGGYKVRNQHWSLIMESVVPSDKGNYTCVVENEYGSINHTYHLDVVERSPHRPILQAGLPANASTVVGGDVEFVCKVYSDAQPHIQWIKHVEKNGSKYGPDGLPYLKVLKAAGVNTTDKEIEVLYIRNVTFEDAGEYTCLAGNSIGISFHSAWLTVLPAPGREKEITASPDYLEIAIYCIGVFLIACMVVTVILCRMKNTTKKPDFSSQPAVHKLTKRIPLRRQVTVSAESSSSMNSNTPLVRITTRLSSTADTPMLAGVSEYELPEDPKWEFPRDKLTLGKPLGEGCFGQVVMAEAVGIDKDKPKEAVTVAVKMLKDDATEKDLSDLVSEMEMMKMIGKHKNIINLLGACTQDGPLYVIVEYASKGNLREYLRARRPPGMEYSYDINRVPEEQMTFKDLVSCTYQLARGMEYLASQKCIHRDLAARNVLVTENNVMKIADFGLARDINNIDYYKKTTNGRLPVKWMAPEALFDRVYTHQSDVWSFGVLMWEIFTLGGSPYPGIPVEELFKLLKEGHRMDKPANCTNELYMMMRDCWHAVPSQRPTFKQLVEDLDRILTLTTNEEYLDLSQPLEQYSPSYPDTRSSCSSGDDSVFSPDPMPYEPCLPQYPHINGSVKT
Sequence of Tyrosine-protein kinase Fes/Fps (Homo sapiens) (P07332 whole entry): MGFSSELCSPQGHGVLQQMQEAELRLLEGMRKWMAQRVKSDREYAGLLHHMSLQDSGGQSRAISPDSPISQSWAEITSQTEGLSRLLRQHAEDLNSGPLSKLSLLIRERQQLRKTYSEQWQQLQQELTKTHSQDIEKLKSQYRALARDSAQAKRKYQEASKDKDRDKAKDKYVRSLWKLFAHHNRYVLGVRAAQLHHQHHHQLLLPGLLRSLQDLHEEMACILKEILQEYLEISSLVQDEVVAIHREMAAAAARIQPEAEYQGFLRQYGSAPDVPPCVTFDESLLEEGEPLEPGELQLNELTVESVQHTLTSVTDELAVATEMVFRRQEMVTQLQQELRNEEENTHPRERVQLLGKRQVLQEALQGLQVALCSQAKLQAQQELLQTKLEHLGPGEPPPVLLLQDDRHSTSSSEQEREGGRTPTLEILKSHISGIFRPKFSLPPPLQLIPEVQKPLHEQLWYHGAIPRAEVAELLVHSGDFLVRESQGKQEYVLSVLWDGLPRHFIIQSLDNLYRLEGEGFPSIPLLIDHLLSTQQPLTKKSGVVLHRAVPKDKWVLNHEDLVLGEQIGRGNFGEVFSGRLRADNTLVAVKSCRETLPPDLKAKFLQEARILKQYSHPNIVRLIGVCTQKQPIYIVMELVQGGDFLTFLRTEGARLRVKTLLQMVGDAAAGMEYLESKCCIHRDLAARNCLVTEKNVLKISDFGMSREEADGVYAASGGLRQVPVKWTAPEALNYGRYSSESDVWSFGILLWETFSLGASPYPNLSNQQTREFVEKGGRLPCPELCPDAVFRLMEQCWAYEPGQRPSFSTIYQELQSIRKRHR
Sequence of Fibroblast growth factor receptor 4 (Homo sapiens) (P22455 22-802 limits assumed): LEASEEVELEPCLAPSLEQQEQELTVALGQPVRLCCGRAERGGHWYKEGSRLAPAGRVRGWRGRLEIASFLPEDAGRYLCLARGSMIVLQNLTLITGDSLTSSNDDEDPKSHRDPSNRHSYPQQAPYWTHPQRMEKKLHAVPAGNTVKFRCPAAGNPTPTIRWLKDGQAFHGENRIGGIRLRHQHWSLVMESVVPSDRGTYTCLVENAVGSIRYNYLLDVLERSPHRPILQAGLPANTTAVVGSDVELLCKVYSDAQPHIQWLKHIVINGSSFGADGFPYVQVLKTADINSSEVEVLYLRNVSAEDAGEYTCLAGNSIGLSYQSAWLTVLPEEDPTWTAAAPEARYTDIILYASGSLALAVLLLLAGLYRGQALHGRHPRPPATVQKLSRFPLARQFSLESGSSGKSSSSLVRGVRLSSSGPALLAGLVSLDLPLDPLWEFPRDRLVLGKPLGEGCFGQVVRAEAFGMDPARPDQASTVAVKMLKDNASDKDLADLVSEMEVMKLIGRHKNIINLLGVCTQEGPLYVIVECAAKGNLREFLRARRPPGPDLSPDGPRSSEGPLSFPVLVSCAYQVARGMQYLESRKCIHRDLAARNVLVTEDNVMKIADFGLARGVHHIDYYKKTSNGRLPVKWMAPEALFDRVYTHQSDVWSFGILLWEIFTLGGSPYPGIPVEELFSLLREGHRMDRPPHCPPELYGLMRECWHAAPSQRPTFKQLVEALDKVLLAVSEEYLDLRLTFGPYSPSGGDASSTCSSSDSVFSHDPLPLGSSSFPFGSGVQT

SMILES: CN(C)C(=O)O[C@H]1CN[C@H](C#Cc2cc3ncnc(Nc4ccc(OCc5cccc(F)c5)c(Cl)c4)c3s2)C1
- inhibition [1]: -0.03%
- inhibition [2]: 2.17%
- inhibition [3]: 3.06%
- inhibition [4]: 2.33%
- inhibition [5]: 5.24%
- inhibition [6]: 2.11%
- inhibition [7]: 7.78%
- inhibition [8]: 5.3%
- inhibition [9]: 5.64%
- inhibition [10]: 0.8%
- inhibition [11]: 1.39%
- inhibition [12]: 1.56%
- inhibition [13]: 4.75%
- inhibition [14]: 1.8%
- inhibition [15]: 2.23%
- inhibition [16]: -0.55%
- inhibition [17]: 0.66%
- inhibition [18]: 3.22%
- inhibition [19]: -2.89%
- inhibition [20]: 2.23%

SMILES: CS(=O)(=O)CCNCc1nc(-c2ccc3ncnc(Nc4ccc(OCc5cccc(C(F)(F)F)c5)cc4)c3c2)cs1
- inhibition [1]: 6.92%
- inhibition [2]: 1.48%
- inhibition [3]: 3.22%
- inhibition [4]: 2.15%
- inhibition [5]: 4.98%
- inhibition [6]: 6.08%
- inhibition [7]: 5.8%
- inhibition [8]: 4.91%
- inhibition [9]: 4.35%
- inhibition [10]: 4.89%
- inhibition [11]: 0.59%
- inhibition [12]: 2.47%
- inhibition [13]: 4.41%
- inhibition [14]: -0.29%
- inhibition [15]: -0.5%
- inhibition [16]: 7.87%
- inhibition [17]: 32.1%
- inhibition [18]: 2.62%
- inhibition [19]: -0.77%
- inhibition [20]: 0.47%

SMILES: [O-][S+]1CCN(Cc2ccc(-c3ccc4ncnc(Nc5ccc(OCc6ccccc6)c(Cl)c5)c4c3)o2)CC1
- inhibition [1]: 4.1%
- inhibition [2]: 1.31%
- inhibition [3]: 1.62%
- inhibition [4]: -2.69%
- inhibition [5]: 1.21%
- inhibition [6]: 0.85%
- inhibition [7]: 3.74%
- inhibition [8]: -0.22%
- inhibition [9]: 3.23%
- inhibition [10]: -0.05%
- inhibition [11]: -0.87%
- inhibition [12]: -0.44%
- inhibition [13]: 8.63%
- inhibition [14]: -0.09%
- inhibition [15]: 1.05%
- inhibition [16]: 5.36%
- inhibition [17]: 2.27%
- inhibition [18]: 0.74%
- inhibition [19]: -0.57%
- inhibition [20]: 0.39%

SMILES: CCn1c(-c2nonc2N)nc2c(C#CC(C)(C)O)nc(OCCNC)cc21
- inhibition [1]: 1.17%
- inhibition [2]: 4.11%
- inhibition [3]: 4.46%
- inhibition [4]: 6.92%
- inhibition [5]: 5.9%
- inhibition [6]: 5.4%
- inhibition [7]: 6.92%
- inhibition [8]: 7.79%
- inhibition [9]: 3.95%
- inhibition [10]: 4.43%
- inhibition [11]: 1.88%
- inhibition [12]: 0.15%
- inhibition [13]: 3.62%
- inhibition [14]: 1.71%
- inhibition [15]: 10.2%
- inhibition [16]: 1.46%
- inhibition [17]: 4.57%
- inhibition [18]: -1.99%
- inhibition [19]: -2.59%
- inhibition [20]: 2.56%

SMILES: NS(=O)(=O)c1ccc(Nc2cc(-c3cccc(O)c3)n[nH]2)cc1
- inhibition [1]: 7.21%
- inhibition [2]: 3.6%
- inhibition [3]: 4.45%
- inhibition [4]: 7.55%
- inhibition [5]: 14.2%
- inhibition [6]: 8.82%
- inhibition [7]: 15.9%
- inhibition [8]: 9.15%
- inhibition [9]: 13.4%
- inhibition [10]: -0.72%
- inhibition [11]: 4.03%
- inhibition [12]: 2.88%
- inhibition [13]: 6.79%
- inhibition [14]: 2.51%
- inhibition [15]: 11.9%
- inhibition [16]: 5.64%
- inhibition [17]: 23.2%
- inhibition [18]: 3.16%
- inhibition [19]: -3.05%
- inhibition [20]: 3.41%

SMILES: O=C1Nc2ccccc2/C1=C/Nc1ccc2[nH]c(=O)[nH]c2c1
- inhibition [1]: 12.1%
- inhibition [2]: 4.03%
- inhibition [3]: 5.17%
- inhibition [4]: 7.8%
- inhibition [5]: 16.5%
- inhibition [6]: 9.08%
- inhibition [7]: 35%
- inhibition [8]: 10%
- inhibition [9]: 33%
- inhibition [10]: 1.89%
- inhibition [11]: 11.4%
- inhibition [12]: 11.3%
- inhibition [13]: 26.5%
- inhibition [14]: 11%
- inhibition [15]: 30.1%
- inhibition [16]: 26.6%
- inhibition [17]: 74%
- inhibition [18]: 17.5%
- inhibition [19]: 18.7%
- inhibition [20]: 5.57%

SMILES: Cc1ccc2c(c1)/C(=N/Nc1ccc(S(N)(=O)=O)cc1)C(=O)N2
- inhibition [1]: 0.29%
- inhibition [2]: -0.01%
- inhibition [3]: 0.85%
- inhibition [4]: 0.1%
- inhibition [5]: 4.71%
- inhibition [6]: 2.39%
- inhibition [7]: 27.2%
- inhibition [8]: 4.04%
- inhibition [9]: 26.5%
- inhibition [10]: -1.85%
- inhibition [11]: -0.45%
- inhibition [12]: -0.72%
- inhibition [13]: 9.99%
- inhibition [14]: 0.83%
- inhibition [15]: 7.86%
- inhibition [16]: 13.6%
- inhibition [17]: 61.7%
- inhibition [18]: -0.36%
- inhibition [19]: 1.67%
- inhibition [20]: -0.02%
